Activity calls are given as the source filed them. Calls follow the shape of the dose curve; as a rule, active = well fitted curve in the direction sought with a large enough effect in the repeat runs; inconclusive = weak or mixed curves; inactive = flat fitted curve, though single readings scatter.
Assay: qHTS assay to test for compound auto fluorescence at 590 nm (red) in HEK293 cells (AID 720679)
Details: red autofluorescence 540/590 nm; series mostly up to 91.3 µM; fluorescence, % of fluorescent control: at the top concentration
From the text: National Center for Advancing Translational Sciences [NCATS]
NIH Chemical Genomics Center [NCGC]
U.S. Environmental Protection Agency [EPA]
National Institutes of Environmental Health Sciences [NIEHS]
National Toxicology Program [NTP]
U.S. Food and Drug Administration [FDA]
Compound auto fluorescence often interferes with screening of the compound library against various biological targets and signaling pathways. Some of these compounds may have fluorophoric properties. Such properties may interfere with the assay outputs resulting in false positives and/or negatives. To decrease such complications and ensure the compound activities are relevant in terms of biological response, the Tox21 10K compound library was screened for auto fluorescence.
From the fluorophores used as reporter signals in our screening assays, the auto fluorescence equivalencies of compounds against three fluorophores have been evaluated: Triamterene, Fluorescein and Rose Bengal sodium for blue, green and red fluorescence, respectively. The fluorescence intensities were measured using Excitation/Emission wavelengths at 405/460nm, 485/535nm and 540/590nm for blue, green and red labels, respectively. This assay includes the red fluorescence data.
Tox21 Assay Protocol Summary:
2,000 HEK293 cells in 5 uL of culture medium containing 10% dialyzed FBS per well were dispensed into black wall/clear bottom 1536-well plates using a Multidrop Combi Dispenser (Thermo Scientific). The assay plates were incubated for 4-5 hr at 37C to allow cell attachment to the well bottom, followed by the transfer of 23 nL compound or DMSO vehicle by a pintool work station (Kalypsys, San Diego, CA). After the assay plates were incubated overnight at 37C and 5% CO2, fluorescence intensities in the assay plates were measured by an Envision (PerkinElmer, Shelton, CT) plate reader using three labels for measuring blue, green and red fluorescence at […] 460, 535 and 590nm respectively.
% is scaled to controls: 0 for no effect and ±100 for the full control effect.

Compound	fluorescence, % of fluorescent control	outcome
Cc1ccc(Nc2nccc(N(C)c3ccc4c(C)n(C)nc4c3)n2)cc1S(N)(=O)=O	-1.19% [at 46 µM] (inactive)	
N#C[C@@H]1C[C@@H]2C[C@@H]2N1C(=O)[C@@H](N)C12CC3CC(CC(O)(C3)C1)C2	0.0098% [at 46 µM] (inactive)	
O=C(Nc1ccccc1)Nc1ccccc1	0.144% (inactive)	
O=c1[nH]c2ccc(S(=O)CCN3CCC(Cc4ccc(F)cc4)CC3)cc2o1 (stereo not given)	0.254% (inactive)	
c1cnc2c(n1)CCCC2	0.485% (inactive)	
CCOC(=O)CC(=O)C(=O)OCC	0.465% (inactive)	
Nc1ccc(Cl)cc1[N+](=O)[O-]	-0.11% (inactive)	
CC(C)(C)C(=O)C(Oc1ccc(Cl)cc1)n1ccnc1 (stereo not given)	0.0106% [at 46 µM] (inactive)	
NCC1CCCC(CN)C1 (stereo not given)	-0.948% (inactive)	
Nc1ccc(S(=O)(=O)O)cc1	-0.694% (inactive)	
CC[C@H](NC(=O)c1cc(F)ccc1NS(=O)(=O)c1cccc2cccnc12)c1ccccc1	-0.0428% (inactive)	
Cc1cc(O)c(C(C)C)cc1Cl		inactive
CCCCC(=O)O[C@]1(C(=O)CO)[C@@H](C)C[C@H]2[C@@H]3CCC4=CC(=O)C=C[C@]4(C)[C@@]3(F)[C@@H](O)C[C@@]21C	-0.0412% (inactive)	
CN(C)CCOC1=Cc2ccccc2Sc2ccc(Cl)cc21	0.385% [at 46 µM] (inactive)	
C=CCOC(=O)/C=C\C(=O)OCC=C	-0.537% [at 95.7 µM] (inactive)	
CC1(C)C(=O)N(Br)C(=O)N1Cl	-0.147% (inactive)	
CCCOC(=O)c1ccc(C(=O)OCCC)nc1	0.157% (inactive)	
CC1=CC(=O)CC(C)(C)C1(O)/C=C/C(C)=C\C(=O)O (stereo not given)	-0.235% (inactive)	
Cc1ccc(S)cc1	0.0329% (inactive)	
CCn1cc(C(=O)O)c(=O)c2cc(F)c(N3CCNCC3)nc21	-0.616% [at 18.6 µM] (inactive)	

Compound	fluorescence, % of fluorescent control	outcome
Cc1cc(S(=O)(=O)O)ccc1N=Nc1c(O)ccc2ccccc12	1.07% (inactive)	
Cc1cnc(C)c(C)n1	0.187% [at 95.7 µM] (inactive)	
CCCCOC(=O)CCS	-0.587% (inactive)	
CC(C)(CCl)c1ccccc1	0.63% (inactive)	
O=C(NCCCN1CCOCC1)c1ccc(Cl)cc1	0.0429% [at 46 µM] (inactive)	
CCCCCCCCCCOS(=O)(=O)O	0.273% (inactive)	
CCOC(=N)CC(=O)OCC	0.0818% (inactive)	
CC(=O)Oc1ccc2c(c1)CC[C@@H]1[C@@H]2CC[C@]2(C)[C@@H](O)CC[C@@H]12	0.0559% [at 46 µM] (inactive)	
O=C(N[C@@H](c1ccccc1)[C@@H]1CCCCN1)c1cccc(C(F)(F)F)c1Cl	-0.0223% (inactive)	
COCCOC	-0.0209% (inactive)	
CCCCCCOC(=O)C(C)C	0.142% (inactive)	
CCCCCCCCCCCCCCC[C@H](O)[C@@H](N)CO	0.367% [at 46 µM] (inactive)	
CNCCCC1c2ccccc2C=Cc2ccccc21	-0.279% [at 18.6 µM] (inactive)	
CO[C@H]1O[C@H](CO)[C@@H](O)[C@H](O)[C@H]1O	-0.267% (inactive)	
CCC(=O)OC/C=C/c1ccccc1	-0.0139% (inactive)	
CCC(C)(O)CCC=C(C)C (stereo not given)	-0.333% (inactive)	
CC(C)CCCC(=O)O	0.133% (inactive)	
Cc1cc(OI)c(C(C)C)cc1-c1cc(C(C)C)c(OI)cc1C	0.0971% [at 46 µM] (inactive)	
N#C/C(=C1\SCC(c2ccccc2Cl)S1)n1ccnc1 (stereo not given)	-0.0952% [at 46 µM] (inactive)	
COCc1c(C(C)C)nc(C(C)C)c(/C=C/[C@@H](O)C[C@@H](O)CC(=O)O)c1-c1ccc(F)cc1	0.0704% [at 46 µM] (inactive)	
